# Screening data as filed in PubChem.
# Shown is part of a subset that was picked to be rich in hits.
# Vaccinia stage = blocks a specific stage of Vaccinia orthopoxvirus infection; AID 1053133; activity change (mCherry), % (no concentration beside the values); 89,000 tested, 0.01% active; Vaccinia-infected cells, mCherry/Venus stage reporter fluorescence; hits give low values; in the data active = activity change below about -37%, passing the limit was not always enough; tested in A549 cells
# An asterisk follows results filed as active.
SMILES,Vaccinia stage
O=C(Nc1ccc(C(F)(F)F)cc1)Nc1ccc2c(c1)[C@H]1C[C@@H](CC(=O)N3CCc4ccccc4C3)O[C@H](CO)[C@H]1O2,-32
O=C(Cc1ccncc1)Nc1ccc2c(c1)[C@@H]1C[C@H](CC(=O)NC3CCCCC3)O[C@H](CO)[C@@H]1O2,5
COc1ccc(S(=O)(=O)N(C)C[C@H]2Oc3ccc(NS(=O)(=O)c4ccc(C)cc4)cc3C(=O)N([C@H](C)CO)C[C@@H]2C)cc1,3
COc1ccccc1-c1ccc2c(c1)[C@@H]1[C@@H](CCN1C(=O)C1CCCCC1)[C@@H](CO)N2,-86*
C[C@H](CO)N1C[C@H](C)[C@H](CN(C)C(=O)Nc2cccc3ccccc23)Oc2ccc(NS(=O)(=O)c3ccc(Cl)cc3)cc2C1=O,25
C[C@H]1CN([C@@H](C)CO)C(=O)c2cc(NC(=O)C3CC3)ccc2O[C@H]1CN(C)Cc1ccc(-c2ccccc2)cc1,-16
COc1ccc(S(=O)(=O)N[C@H]2CC[C@H](CC(=O)NCCc3ccccc3)O[C@H]2CO)cc1,8
C[C@@H]1CCCCO[C@H](CN(C)C(=O)c2ccncc2)[C@H](C)CN([C@H](C)CO)C(=O)c2cc(NS(C)(=O)=O)ccc2O1,13
COc1ccc(S(=O)(=O)N(C)C[C@@H]2OCc3ccccc3-c3ccccc3C(=O)N([C@@H](C)CO)C[C@H]2C)cc1,-6
CN(C)C(=O)[C@]1(Cc2ccccc2N=[N+]=[N-])N=C(c2ccc(OCCCO)cc2)O[C@@H]1c1ccccc1,0
C[C@H]1CCCCO[C@@H](CN(C)S(=O)(=O)c2cn(C)cn2)[C@@H](C)CN([C@@H](C)CO)C(=O)c2cc(NS(=O)(=O)c3cn(C)cn3)ccc2O1,19
CO[C@@H]1CN(C)C(=O)c2ccc(NC(=O)C3CC3)cc2OC[C@@H](C)N(Cc2cc(F)ccc2F)C[C@H]1C,-23
CC(=O)N1[C@@H](CO)[C@@H]2c3ccccc3N(C(=O)Nc3cc(F)ccc3F)C[C@@H]21,-2
O=C(C1CC1)N1CC2(C1)[C@H](c1ccccc1)[C@@H](CO)N2CCC(F)(F)F,12
COc1ccc(NC(=O)Nc2ccc3c(c2)CC(=O)N([C@H](C)CO)C[C@@H](C)[C@H](CN(C)S(=O)(=O)c2c(C)noc2C)O3)cc1,20
O=C(Nc1ccc2c(c1)[C@@H]1C[C@@H](CC(=O)N3CCc4ccccc4C3)O[C@@H](CO)[C@@H]1O2)Nc1ccccc1F,-93*
O=C(CC1CC1)N1[C@@H]2CN(S(=O)(=O)c3ccccc3)c3ccccc3[C@@H]2[C@@H]1CO,8
O=C(N[C@H]1C=C[C@H](CC(=O)N2CCN(c3ccccc3)CC2)O[C@@H]1CO)c1ccncc1,-2
C[C@H](CO)N1C[C@H](C)[C@@H](CN(C)C(=O)c2ccccn2)Oc2ncc(C3=CCCCC3)cc2C1=O,32
OC[C@H]1Nc2ccc(-c3ccccc3)cc2[C@H]2[C@@H]1CCN2Cc1ccc(F)cc1,-50*
CC(=O)N1CC[C@@H]2[C@H]1c1cc(C#Cc3cccnc3)ccc1N[C@@H]2CO,21
CC(C)NC(=O)N(C)C[C@@H]1Oc2ccc(NC(=O)C3CC3)cc2CC(=O)N([C@@H](C)CO)C[C@H]1C,17
CS(=O)(=O)Nc1ccc2c(c1)[C@H]1C[C@@H](CC(=O)NC3CCCCC3)O[C@@H](CO)[C@H]1O2,14
OC[C@@H]1Nc2ccc(-c3cccc(F)c3)cc2[C@@H]2[C@H]1CCN2Cc1ccc(F)cc1,-18
C[C@H]1CN([C@@H](C)CO)S(=O)(=O)c2ccc(C3=CCCC3)cc2O[C@H]1CN(C)C(=O)c1ccccc1,14
SMILES,Vaccinia stage
C[C@H](O)C#Cc1ccc2c(c1)O[C@H](CN(C)Cc1ccccc1)[C@@H](C)CN([C@@H](C)CO)S2(=O)=O,-26
COc1ccc(NC(=O)Nc2ccc3c(c2)[C@@H]2C[C@@H](CC(=O)NC4CCCCC4)O[C@@H](CO)[C@@H]2O3)cc1,0
CN(C)C(=O)c1ccc(-c2cccc(-c3nc(C(=O)NC4CCC4)cc4c3[C@@H](CCO)N([S@](=O)C(C)(C)C)C4)c2)cc1,-11
Cc1noc(C)c1NC(=O)Nc1ccc2c(c1)C(=O)N([C@@H](C)CO)C[C@@H](C)[C@@H](CN(C)Cc1ccc(C(F)(F)F)cc1)O2,1
C[C@H]1CN([C@@H](C)CO)C(=O)c2cc(-c3cccc(C#N)c3)cnc2O[C@@H]1CN(C)Cc1ccc(F)cc1,-10
C[C@@H]1CN([C@@H](C)CO)C(=O)Cc2cc(NS(C)(=O)=O)ccc2O[C@@H]1CN(C)C(=O)Nc1ccc(F)cc1,21
CCC(=O)N(C)C[C@@H]1Oc2ncc(-c3ccccc3F)cc2C(=O)N([C@@H](C)CO)C[C@@H]1C,13
O=C(Nc1ccc(C(F)(F)F)cc1)Nc1ccc2c(c1)[C@H]1C[C@H](CC(=O)N3CCc4ccccc4C3)O[C@@H](CO)[C@H]1O2,-15
CCNC(=O)C[C@@H]1CC[C@@H]2[C@H](COc3ccc(NC(=O)Cc4cccs4)cc3C(=O)N2C)O1,15
CN(C)C(=O)c1ccc(-c2cccc(-c3nc(C(=O)NCc4ccccc4)cc4c3[C@@H](CCO)N([S@](=O)C(C)(C)C)C4)c2)cc1,-15
C[C@@H]1CN([C@@H](C)CO)C(=O)c2cc(NS(=O)(=O)c3ccccc3)ccc2O[C@H]1CN(C)S(C)(=O)=O,17
COc1ccccc1-c1ccc2c(c1)[C@@H]1[C@@H](CCN1C(=O)C1CC1)[C@@H](CO)N2,-31
Cc1ccc(S(=O)(=O)N(C)C[C@H]2OCCCC[C@H](C)Oc3ccc(NC(=O)CCCN(C)C)cc3C(=O)N([C@H](C)CO)C[C@@H]2C)cc1,18
CN1C(=O)c2cc(NC(=O)c3cnccn3)ccc2OC[C@H]2O[C@@H](CC(=O)NC3CCC3)CC[C@@H]21,2
CCCNC(=O)Nc1ccc2c(c1)C(=O)N(C)[C@H]1CC[C@@H](CC(=O)NCc3ccccc3)O[C@@H]1CO2,-4
C[C@H](CO)N1C[C@H](C)[C@@H](CN(C)S(=O)(=O)CC(F)(F)F)OCc2ccccc2-c2ccccc2C1=O,14
CN(C)C(=O)c1ccc(-c2cccc(-c3nc(C(=O)NC4CCCC4)cc4c3[C@H](CCO)N([S@@](=O)C(C)(C)C)C4)c2)cc1,-36*
CCCC#Cc1ccc2c(c1)O[C@@H](CN(C)C)[C@H](C)CN([C@@H](C)CO)S2(=O)=O,-17
COCCNC(=O)c1cc2c(c(-c3cccc(-c4cccc(F)c4)c3)n1)[C@H](CCO)N(S(=O)C(C)(C)C)C2 (stereo not given in full),2
C[C@H]1CN([C@@H](C)CO)C(=O)Cc2cc(NC(=O)Nc3ccccc3)ccc2O[C@H]1CN(C)C(=O)NC1CCCCC1,11
O=C(C[C@H]1CC[C@@H]2[C@H](COC[C@@H](O)CN2Cc2cccc(-c3ccncc3)c2)O1)N1CCN(c2ccccc2)CC1,-28
CCC(=O)N1C[C@H](C)[C@@H](OC)CN(C)C(=O)c2cc(NC(=O)c3ccc(F)cc3)ccc2OC[C@@H]1C,11
C[C@H]1CN([C@@H](C)CO)C(=O)c2cccc(N(C)C)c2O[C@@H]1CN(C)Cc1ccc(C(F)(F)F)cc1,-15
C[C@H](CO)N1C[C@H](C)[C@@H](CN(C)C(=O)C2CCOCC2)Oc2cc(C3=CCCCC3)ccc2S1(=O)=O,3
C[C@@H]1CN([C@@H](C)CO)C(=O)c2cc(C3=CCCCC3)cnc2O[C@H]1CN(C)C(=O)c1ccccc1,-1
Cc1noc(C)c1NC(=O)Nc1ccc2c(c1)C(=O)N([C@@H](C)CO)C[C@H](C)[C@@H](CN(C)C(=O)c1ccccc1)OCCCC[C@@H](C)O2,11
COCC(=O)N1[C@H](CO)[C@H]2c3ccccc3N(C(=O)c3cccc(OC)c3)C[C@H]21,7
